From PubChem BioAssay
miR122 inh – miR-122 suppressors via Renilla sensor increase, primary screen, cell-based, Huh7 psiCHECK-miR122, Renilla luciferase, single point. 48 h. activation, % at 12.5 µM. hit rate 0.14% among 340,000. AID 623901, 2012;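 active = mean activation of 30% or more, with every replicate also reaching 30%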;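 note: 0% = median of neutral control wells and 100% = median of positive control wells; higher luciferase signal means stronger suppression of miR-122 activity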
Active calls of the source: *. This is one part of a sample in which hits are shown more often than they occur.

SMILES	miR122 inh
O=C(Nc1ccc(F)cc1)N1CCCCN2[C@H](CO)[C@@H](c3ccc(C#Cc4ccccc4)cc3)[C@H]2C1	34.2*
CC(C)CC#Cc1cnc2c(c1)C(=O)N([C@H](C)CO)C[C@H](C)[C@@H](CN(C)C(=O)Nc1ccccc1F)O2	3.1
CCC(=O)N1C[C@H](C)[C@H](OC)CN(C)C(=O)c2ccc(NC(=O)C3CCCCC3)cc2OC[C@@H]1C	0.9
COc1ccc(NC(=O)Nc2ccc3c(c2)C(=O)N([C@@H](C)CO)C[C@H](C)[C@H](CN(C)Cc2ccc(C(F)(F)F)cc2)O3)cc1	-149.5
Cc1cc(C(C)(C)C)cc(S(=O)(=O)NCCc2ccncc2)c1C	44.1*
COc1ccccc1-c1cnc2c(c1)C(=O)N([C@H](C)CO)C[C@H](C)[C@H](CN(C)Cc1ccccc1)O2	-1.9
C[C@@H]1CN([C@H](C)CO)C(=O)c2cc(-c3cccc(F)c3)cnc2O[C@H]1CN(C)S(C)(=O)=O	1.8
COc1ccc(N2CCc3c(C)nc4c(OC)cc(OC)cc4c32)c(OC)c1	46.9*
COc1ccc(NC(=O)N(C)C[C@@H]2Oc3ncc(C4=CCCC4)cc3C(=O)N([C@@H](C)CO)C[C@@H]2C)cc1	2.0
C[n+]1c2cc(N)ccc2cc2ccc(N)cc21	76.0*
C[C@H](CO)N1C[C@H](C)[C@@H](CN(C)CC2CCOCC2)Oc2cc(C#C[C@@H](C)O)ccc2S1(=O)=O	-19.8
C[C@H](CO)N1C[C@H](C)[C@@H](CN(C)C(=O)C2CC2)Oc2ncc(-c3cccnc3)cc2C1=O	1.0
C[C@H](CO)N1C[C@H](C)[C@H](CN(C)C(=O)c2ccncc2)Oc2cc(C#C[C@@H](C)O)ccc2S1(=O)=O	8.8
C[C@H]1CN([C@@H](C)CO)S(=O)(=O)c2ccc(C#Cc3ccncc3)cc2O[C@@H]1CN(C)C(=O)C1CCCCC1	-28.7
C[C@H]1CN([C@@H](C)CO)S(=O)(=O)c2ccc(-c3ccc(C(=O)N(C)C)cc3)cc2O[C@@H]1CN(C)C(=O)C1CCOCC1	-8.6
COCC(=O)N(C)C[C@@H]1Oc2cc(C#CC(C)C)ccc2S(=O)(=O)N([C@H](C)CO)C[C@@H]1C	-0.2
C[C@H]1CN([C@@H](C)CO)C(=O)c2cc(C#Cc3ccccn3)cnc2O[C@H]1CN(C)Cc1cccnc1	-1.4
C[C@@H]1CN([C@@H](C)CO)S(=O)(=O)c2ccc(Br)cc2O[C@H]1CN(C)C(=O)c1ccc2c(c1)OCO2	-5.6
C/C=C/c1cnc2c(c1)C(=O)N([C@@H](C)CO)C[C@H](C)[C@@H](CN(C)S(=O)(=O)c1cccs1)O2	-6.9
COc1ccccc1-c1ccc2c(c1)O[C@@H](CN(C)C(=O)Nc1ccccc1)[C@H](C)CN([C@H](C)CO)S2(=O)=O	-2.7
CC(=O)N1[C@H](CNC(=O)CN(C)C)[C@@H](c2ccc(C3=CCCCC3)cc2)[C@@H]1CO	-291.7
C[C@@H]1CN([C@H](C)CO)C(=O)c2cc(C#CCc3ccccc3)cnc2O[C@H]1CN(C)Cc1ccccn1	5.3
C/C=C/c1ccc2c(c1)O[C@@H](CN(C)C(=O)c1ccc3c(c1)OCO3)[C@H](C)CN([C@@H](C)CO)S2(=O)=O	-31.5
CN1C(=O)c2cc(NC(=O)Cc3cccs3)ccc2OC[C@@H]2O[C@H](CC(=O)NCc3ccc(-c4ccccc4)cc3)CC[C@@H]21	-188.3
CCCNC(=O)Nc1ccc2c(c1)OC[C@H](C)NC[C@H](C)[C@@H](OC)CN(C)C2=O	-0.1
SMILES	miR122 inh
CO[C@H]1CN(C)C(=O)c2ccc(NC(=O)Nc3ccc(F)cc3)cc2OC[C@H](C)NC[C@H]1C	-2.0
C[C@H]1CN([C@@H](C)CO)C(=O)c2cc(-c3ccc(F)cc3)cnc2O[C@@H]1CN(C)Cc1ccccn1	-1.5
COc1ccc(NC(=O)Nc2ccc3c(c2)OC[C@@H](C)NC[C@@H](C)[C@@H](OC)CN(C)C3=O)cc1	2.9
COc1ccc(C#Cc2ccc3c(c2)O[C@H](CN(C)C)[C@@H](C)CN([C@H](C)CO)S3(=O)=O)cc1	-6.8
C[C@@H]1CN([C@H](C)CO)C(=O)c2cc(/C=C/c3ccccc3)cnc2O[C@H]1CN(C)C(=O)c1ccncc1	4.5
C[C@@H]1CN([C@H](C)CO)C(=O)c2cc(-c3ccc(C#N)cc3)cnc2O[C@@H]1CN(C)CC1CCOCC1	3.8
CC(=O)N(C)C[C@@H]1Oc2cc(C#CC3(O)CCCC3)ccc2S(=O)(=O)N([C@H](C)CO)C[C@@H]1C	5.1
C[C@@H]1CN([C@H](C)CO)S(=O)(=O)c2ccc(C#Cc3ccccc3F)cc2O[C@H]1CN(C)C(=O)Cc1ccccc1	0.7
CCCC(=O)Nc1ccc2c(c1)C(=O)N(C)[C@@H]1CC[C@H](CC(=O)NCCN3CCCCC3)O[C@H]1CO2	50.0*
C[C@@H]1CN([C@@H](C)CO)S(=O)(=O)c2ccc(C#Cc3cccnc3)cc2O[C@@H]1CN(C)CC1CCOCC1	-24.3
COCC(=O)N(C)C[C@H]1Oc2cc(C#Cc3cccnc3)ccc2S(=O)(=O)N([C@@H](C)CO)C[C@H]1C	58.9*
C[C@@H]1CN([C@H](C)CO)S(=O)(=O)c2ccc(-c3ccc(C(=O)N(C)C)cc3)cc2O[C@@H]1CN(C)C(=O)C1CCC1	42.9*
